The results in this text go back to PubChem BioAssay (Tox21).

Test [1] in a line: qHTS assay to identify small molecule antagonists of the thyroid receptor (TR) signaling pathway - cell viability counter screen (AID 743064). Further: nearly all actives have a fitted effect of over 50% in size. A digest of the protocol: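 Plate GH3.TRE-Luc cells; incubate 4 h at 37 °C; add compound, then T3 to 1 nM final; incubate 23.5 h; add CellTiter-Fluor; incubate 30 min at 37 °C, 5% CO2; read fluorescence.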
(In general: qHTS replaces the single test concentration by a dilution series.)

A short description of test [2]: qHTS assay to identify small molecule antagonists of the thyroid receptor (TR) signaling pathway (AID 743065). Further: series mostly up to about 70 µM; nearly all actives have a fitted effect of over 55% in size. A digest of the protocol: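 GH3.TRE-Luc rat pituitary cells (two TREs driving luciferase) were dosed with compound, then stimulated with 1 nM T3 (final) for 23.5 h at 37 C. ONE-Glo luminescence was the read-out, with CellTiter-Fluor fluorescence as the cytotoxicity counter-screen.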

The subject of test [3] is thyroid hormone receptor (rat, GH3 cells). Put plainly: qHTS assay to identify small molecule agonists of the thyroid receptor (TR) signaling pathway (AID 743066; calls by dose curve).
The target in test [4] is Estrogen receptor (Homo sapiens) (UniProt P03372). As to the kind of experiment: qHTS assay to identify small molecule antagonists of the estrogen receptor alpha (ER-alpha) signaling pathway (AID 743069; active means well fitted curve in the direction sought with a large enough effect in the signal ratio in the repeat runs, not every such curve was filed as active; the % refers to the signal ratio). A digest of the protocol: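 Beta-lactamase FRET fluorescence is read after 2 hr at room temperature with LiveBLAzer B/G substrate. Before that, ER-alpha-bla HEK293 cells sit 4 hr after plating, then receive compound plus 17beta-estradiol and incubate 18 hr at 37C.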

Test [5] can be described thus: qHTS assay to identify small molecule antagonists of the estrogen receptor alpha (ER-alpha) signaling pathway - cell viability counter screen (AID 743074; calls by dose curve;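 further: HEK293 cells carrying ER-alpha-UAS-bla reporter stimulated with 17beta-estradiol; nearly all actives have a fitted effect of over 45% in size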).
Test [6] concerns the target Estrogen receptor (Homo sapiens) (UniProt P03372). As to the kind of experiment: qHTS assay to identify small molecule agonists of the estrogen receptor alpha (ER-alpha) signaling pathway (AID 743075; calls by dose curve;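 further: HEK293 GripTite cells with ER-alpha and UAS-driven beta-lactamase reporter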).
Test [7] has the same target. Put plainly: qHTS assay to identify small molecule agonists of the estrogen receptor alpha (ER-alpha) signaling pathway using the BG1 cell line (AID 743079). Further: nearly all actives have a fitted effect of over 20% in size.
Test [8] is described as follows: qHTS assay to identify small molecule antagonists of the estrogen receptor alpha (ER-alpha) signaling pathway using the BG1 cell line (AID 743080; calls by dose curve;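 further: BG1 cells stimulated with 17beta-estradiol alongside compound; series mostly up to about 70 µM; nearly all actives have a fitted effect of over 25% in size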). A digest of the protocol: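 Seeding, 24 h rest, compound transfer from DMSO, 17beta-estradiol addition, 21.5 h incubation, CellTiter-Fluor (30 min, 37 C), then ONE-Glo (30 min, room temperature): this sequence was run on BG1-Luc-4E2 reporter cells.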

The nature of test [9]: qHTS assay to identify small molecule antagonists of the estrogen receptor alpha (ER-alpha) signaling pathway using the BG1 cell line - cell viability counter screen (AID 743081).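 Further: compound given together with 17beta-estradiol as the ER stimulus; series mostly up to about 70 µM; nearly all actives have a fitted effect of over 45% in size.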
Test [10] concerns the target Aromatase (Homo sapiens) (UniProt P11511). As to the kind of experiment: qHTS assay to identify aromatase inhibitors (AID 743083). Further: series mostly up to about 70 µM; nearly all actives have a fitted effect of over 55% in size.
Test [11] in a line: qHTS assay to identify aromatase inhibitors - cell viability counter screen (AID 743084).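 Further: cells stimulated with testosterone during compound exposure; nearly all actives have a fitted effect of over 55% in size.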
For test [12], the target named is Aryl hydrocarbon receptor (Homo sapiens) (UniProt P35869). Put plainly: qHTS assay to identify small molecule that activate the aryl hydrocarbon receptor (AhR) signaling pathway (AID 743085). Further: nearly all actives have a fitted effect of over 15% in size. Further: potency means the concentration at half of the fitted maximal effect.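 On activation: HG2L7.5c1 human HepG2 liver cells with stably integrated DRE-driven firefly reporter; series mostly up to about 70 µM.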 A digest of the protocol:
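Steps: seed HepG2-AhR-luc cells; allow 5 h at 37C; pin-transfer test compound or vehicle; incubate 24 h at 37C; add viability dye (30 min, 37C) and read fluorescence; add luciferase substrate (30 min, RT) and read luminescence.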

Test [13] is described as follows: qHTS assay to identify small molecule that activate the aryl hydrocarbon receptor (AhR) signaling pathway - cell viability counter screen (AID 743086).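 Further: HepG2 liver cells carrying the AhR DRE luciferase reporter; series mostly up to about 70 µM; nearly all actives have a fitted effect of over 45% in size.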 A digest of the protocol: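 HepG2-AhR-luc (HG2L7.5c1) cells, 4000/well, treated 24 h at 37 C with compound; viability measured as CellTiter-Fluor fluorescence after 30 min in the same wells as the luciferase read.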

Test [14] has as its target Peroxisome proliferator-activated receptor gamma (Homo sapiens) (UniProt P37231). Put plainly: qHTS assay to identify small molecule agonists of the peroxisome proliferator-activated receptor gamma (PPARg) signaling pathway (AID 743094; active means well fitted activation curve with a large enough effect in the signal ratio in the repeat runs, not every such curve was filed as active; the % refers to the signal ratio). A digest of the protocol:
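HEK293H PPARg-bla cells, 5 h settle at 37C/5% CO2; compound (DMSO) 17 h, 37C; B/G FRET substrate 1 h RT; fluorescence intensity read-out. qHTS format.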

Test [15] is described as follows: qHTS assay to identify small molecule antagonists of the peroxisome proliferator-activated receptor gamma (PPARg) signaling pathway - cell viability counter screen (AID 743194). Further: nearly all actives have a fitted effect of over 55% in size. The procedure, abridged: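 Cytotoxicity counter screen in PPARg-bla HEK293H cells, same wells as reporter assay. Compounds plus 50 nM rosiglitazone (final) for 17 h at 37 C, then viability read by CellTiter-Glo luminescence.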

Test [16] can be described thus: qHTS assay for small molecule agonists of the antioxidant response element (ARE) signaling pathway (AID 743202; active means well fitted activation curve with a large enough effect in the signal ratio in the repeat runs, not every such curve was filed as active; the % refers to the signal ratio). A digest of the protocol: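 HepG2 ARE-bla reporter line, 2,000 cells/well; 5 h preincubation 37 C/5% CO2; compound (DMSO) 16 h 37 C; B/G FRET substrate 2 h RT; fluorescence intensity.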
Test [17] is described as follows: qHTS assay for small molecule activators of the heat shock response signaling pathway - cell viability counter screen (AID 743209). Further: nearly all actives have a fitted effect of over 50% in size. A digest of the protocol:
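HSE-bla HeLa; 1500 cells/well; overnight 37 C, 5% CO2; compound 5 h 37 C; LiveBLAzer B/G substrate 2.5 h RT; CellTiter-Glo 30 min RT; luminescence.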

Test [18] can be described thus: qHTS assay for small molecule activators of the heat shock response signaling pathway (AID 743210; active means well fitted activation curve with a large enough effect in the signal ratio in the repeat runs, with a control signal flat, not every such curve was filed as active; the % refers to the signal ratio;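 further: HeLa cells with beta-lactamase reporter driven by heat shock elements; series mostly up to about 63 µM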). The procedure, abridged:
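Beta-lactamase reporter read-out: FRET substrate fluorescence after 2.5 h at RT, following 5 h compound treatment at 37 C of HeLa cells carrying HSE-driven bla reporter; quantitative HTS format.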

Test [19] deals with Peroxisome proliferator-activated receptor gamma (Homo sapiens) (UniProt P37231). As to the kind of experiment: qHTS assay to identify small molecule antagonists of the peroxisome proliferator-activated receptor gamma (PPARg) signaling pathway (AID 743191; calls by dose curve; further: series mostly up to about 63 µM; nearly all actives have a fitted effect of over 30% in size). A digest of the protocol:
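GeneBLAzer PPARg UAS-bla HEK293H cells, 5 h post-plating, exposed to compounds 17 h at 37C. LiveBLAzer B/G FRET substrate added for 1 h at room temperature; beta-lactamase reporter read by fluorescence intensity.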

Test [20] can be described thus: qHTS assay for small molecule agonists of the antioxidant response element (ARE) signaling pathway - cell viability counter screen (AID 743203; calls by dose curve; further: nearly all actives have a fitted effect of over 55% in size). A digest of the protocol: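 Luminescence read-out (CellTiter-Glo, 30 min at room temperature) measured cell viability in the same wells as the ARE beta-lactamase reporter. HepG2 ARE-bla cells were treated with compounds for 16 hrs at 37C/5% CO2.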

Inconclusive results are not listed. Values without a mark were called inactive. Calls of active or inactive are those of the source. Unless noted, the call rests on the fitted dose curve; in most records, active means well fitted curve in the direction sought with a large enough effect in the repeat runs; inconclusive means weak or mixed curves; inactive means no such curve, though single readings can be large; an effect the other way counts as inactive or inconclusive.

Sequence of Estrogen receptor (Homo sapiens) (P03372 whole entry, looked up): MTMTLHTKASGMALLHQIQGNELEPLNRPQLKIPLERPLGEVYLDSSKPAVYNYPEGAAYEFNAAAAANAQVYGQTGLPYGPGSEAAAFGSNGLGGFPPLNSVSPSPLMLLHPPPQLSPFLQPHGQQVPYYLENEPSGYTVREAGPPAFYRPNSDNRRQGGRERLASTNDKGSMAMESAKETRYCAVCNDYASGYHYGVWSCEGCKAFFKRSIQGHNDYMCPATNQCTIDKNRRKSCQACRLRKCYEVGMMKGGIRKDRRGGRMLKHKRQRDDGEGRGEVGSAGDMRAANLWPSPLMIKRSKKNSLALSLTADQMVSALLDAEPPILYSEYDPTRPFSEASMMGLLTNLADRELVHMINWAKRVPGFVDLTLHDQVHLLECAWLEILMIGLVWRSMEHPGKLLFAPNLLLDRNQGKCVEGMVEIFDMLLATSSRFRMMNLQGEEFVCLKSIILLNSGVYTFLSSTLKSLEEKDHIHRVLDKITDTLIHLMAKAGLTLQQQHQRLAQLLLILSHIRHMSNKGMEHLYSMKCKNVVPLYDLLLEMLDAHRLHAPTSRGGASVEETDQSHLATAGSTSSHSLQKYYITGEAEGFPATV
Sequence of Peroxisome proliferator-activated receptor gamma (Homo sapiens) (P37231 whole entry, looked up): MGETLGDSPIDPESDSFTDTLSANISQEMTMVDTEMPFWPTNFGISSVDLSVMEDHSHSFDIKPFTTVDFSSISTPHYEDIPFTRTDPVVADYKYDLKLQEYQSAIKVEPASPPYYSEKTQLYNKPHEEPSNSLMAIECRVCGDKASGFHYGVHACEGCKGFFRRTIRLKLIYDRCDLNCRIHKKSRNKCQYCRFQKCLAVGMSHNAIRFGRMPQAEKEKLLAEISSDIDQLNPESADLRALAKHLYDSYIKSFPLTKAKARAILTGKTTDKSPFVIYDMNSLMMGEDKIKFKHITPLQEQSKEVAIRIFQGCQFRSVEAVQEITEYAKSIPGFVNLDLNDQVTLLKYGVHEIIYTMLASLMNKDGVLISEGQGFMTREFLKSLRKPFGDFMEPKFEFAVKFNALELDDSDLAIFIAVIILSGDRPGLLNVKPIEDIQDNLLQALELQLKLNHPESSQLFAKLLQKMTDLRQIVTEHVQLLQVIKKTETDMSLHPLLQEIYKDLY
Sequence of Aryl hydrocarbon receptor (Homo sapiens) (P35869 whole entry, looked up): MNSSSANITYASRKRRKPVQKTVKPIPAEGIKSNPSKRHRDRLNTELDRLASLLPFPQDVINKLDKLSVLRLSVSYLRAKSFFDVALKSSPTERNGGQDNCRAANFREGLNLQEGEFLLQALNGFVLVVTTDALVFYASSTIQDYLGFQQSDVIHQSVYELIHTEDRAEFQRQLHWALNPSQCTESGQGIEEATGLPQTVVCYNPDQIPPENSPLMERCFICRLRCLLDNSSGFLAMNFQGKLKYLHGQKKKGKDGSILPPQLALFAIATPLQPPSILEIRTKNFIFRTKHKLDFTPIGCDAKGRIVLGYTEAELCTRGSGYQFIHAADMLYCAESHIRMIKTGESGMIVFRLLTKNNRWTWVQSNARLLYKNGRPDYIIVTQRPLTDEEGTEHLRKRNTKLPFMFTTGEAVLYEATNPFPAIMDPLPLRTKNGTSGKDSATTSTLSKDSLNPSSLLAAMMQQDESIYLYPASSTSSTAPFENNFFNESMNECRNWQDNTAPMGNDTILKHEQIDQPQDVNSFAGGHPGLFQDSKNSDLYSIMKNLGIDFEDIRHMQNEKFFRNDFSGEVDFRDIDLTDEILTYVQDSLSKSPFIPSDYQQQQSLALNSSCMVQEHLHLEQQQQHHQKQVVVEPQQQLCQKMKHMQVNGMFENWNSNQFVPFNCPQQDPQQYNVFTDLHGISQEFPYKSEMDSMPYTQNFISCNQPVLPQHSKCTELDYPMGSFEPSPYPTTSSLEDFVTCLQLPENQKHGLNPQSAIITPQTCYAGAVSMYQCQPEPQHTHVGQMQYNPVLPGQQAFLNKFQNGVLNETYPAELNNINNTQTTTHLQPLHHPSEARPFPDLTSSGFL
Sequence of Aromatase (Homo sapiens) (P11511 whole entry, looked up): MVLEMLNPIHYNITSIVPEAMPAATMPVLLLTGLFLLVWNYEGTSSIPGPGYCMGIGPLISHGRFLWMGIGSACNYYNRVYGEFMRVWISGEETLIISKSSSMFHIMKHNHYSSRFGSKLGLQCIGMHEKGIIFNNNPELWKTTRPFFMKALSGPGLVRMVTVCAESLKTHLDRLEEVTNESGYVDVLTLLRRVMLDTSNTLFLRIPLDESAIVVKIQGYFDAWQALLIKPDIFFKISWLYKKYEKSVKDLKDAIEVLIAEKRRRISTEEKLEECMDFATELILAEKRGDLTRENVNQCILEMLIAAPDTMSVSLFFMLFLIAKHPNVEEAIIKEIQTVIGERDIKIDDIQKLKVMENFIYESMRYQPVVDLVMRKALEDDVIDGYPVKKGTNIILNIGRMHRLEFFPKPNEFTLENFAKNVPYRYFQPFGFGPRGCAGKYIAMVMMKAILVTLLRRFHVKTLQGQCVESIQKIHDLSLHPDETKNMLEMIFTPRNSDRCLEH

Turning to `CC/C=C\CCOC(=O)c1ccccc1O`, the Potency entry in test [1], in [2], in test [6], in [7], in test [9] and in test [11] was “inactive” throughout. Besides, the Potency result in test [12], in test [13], in [14], in [16] and in test [17] was “inactive” throughout. Also, the outcome in [3], in test [4], in test [5], in [8], in test [10] and in [15] was inactive. Also, the call in [18] was inactive.
For `CCOc1cccc(N)c1`, the Potency entry in test [1], in test [2], in [6], in [7], in [9] and in test [11] was “inactive” each time. Moreover, the Potency entry in [12], in test [13], in [16] and in test [17] was “inactive” in each case. Besides, the result in test [3], in [4], in test [5], in test [8], in test [10] and in [19] was inactive. Further, the call in test [15], in [20] and in test [18] was inactive.
On to `COc1ccc2c(c1)c1c3n2CCN(C)C3=NCC1`, for which the Potency entry in test [1], in [2], in [6], in test [7], in test [9] and in [11] was “inactive” each time. Besides, the Potency result in test [13], in test [14], in test [16] and in test [17] was “inactive” in each case. Also, the compound was called inactive in [3], in [4], in test [5], in test [10], in [19] and in [20]. The outcome in [18] was inactive. For the same compound, in test [12], the Potency was 13.3 µM (active).
For the compound `CC1OCCC1=O` (stereo not drawn), the Potency result in test [1], in test [2], in test [6], in test [7], in test [9] and in test [11] was “inactive” in each case. The Potency entry in test [12], in [13], in [16] and in test [17] was “inactive” each time. In addition, the compound was called inactive in test [3], in test [4], in test [5], in test [8], in [10] and in test [15]. Also, the outcome in test [20] and in test [18] was inactive.
As to `CCCCOCC(C)O` (stereo not drawn), the Potency entry in [1], in test [2], in test [6], in test [7], in test [9] and in [11] was “inactive” throughout. Further, the Potency result in test [12], in test [13], in [14] and in test [17] was “inactive” in each case. Besides, the compound was classed as inactive in test [3], in test [4], in [5], in [8], in test [10] and in [15]. Further, the outcome in test [20] and in test [18] was inactive.
Consider `[O]=[Mo](=[O])=[O]`, for which the Potency result in test [1], in test [2], in test [6], in test [7], in test [9] and in [11] was “inactive” each time. For the same compound, the Potency entry in test [12], in [13], in [16] and in test [17] was “inactive” in each case. Further, the call in test [3], in test [4], in [5], in [8], in [10] and in test [15] was inactive. Also, the result in [20] and in test [18] was inactive.
With `CCCCCC(C)O` (stereo not drawn), the Potency entry in [1], in [2], in [6], in test [7], in test [9] and in test [11] was “inactive” in each case. Moreover, the Potency result in [12], in test [13], in test [14], in test [16] and in test [17] was “inactive” each time. Further, the result in [3], in [4], in test [5], in test [10], in test [19] and in test [15] was inactive. In test [18], the call was inactive.
Take `OC1OCCOC1O` (stereo not drawn): the Potency result in [1], in test [2], in test [6], in [7], in test [9] and in test [11] was “inactive” in each case. Moreover, the Potency entry in test [12], in test [13], in test [16] and in test [17] was “inactive” in each case. Also, the call in test [3], in test [4], in test [5], in test [10], in test [15] and in [20] was inactive.
